Twelve compounds from paper PMC5540273 (PLoS ONE, 2017) can be followed below.

Among the test systems are EIF2AK1; EPHA1; EPHA2; EPHA3; EPHA4; EPHA5; EPHA6; EPHA7; EPHA8; EPHB1; EPHB2; EPHB3; EPHB4; EPHB6; ERBB2; ERBB3; ERBB4.
What all share (settings): concentration: 1 μM, replicates: in singlicate; n = 1
For another assay, the system named is T1, ERK1.
T1 construct: gene MAPK3

In a further assay the test system is T2, ERK2.
T2 construct: gene MAPK1

The test system of the next assay is T3, ERK3.
T3 construct: gene MAPK6
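Also: KINOMEscan kinase panel screen.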

`Nc1nc(-c2ccc3c(N)n[nH]c3c2)cc(N2CCCCC2)n1` [GSK2228768]: the “%Inh” value in the assay on EIF2AK1 is 0%; in the assay on EPHA1 it was 0%; with EPHA2 it was 0%; in the assay with EPHA3 it was 0%; with EPHA4 it was 3%; with EPHA5 it was 0%. Also, the “%Inh” value in the assay on EPHA6 turned out to be 0%; with EPHA7, 0%; in the assay on EPHA8 it was 0%; in the assay on EPHB1, 9%; in the assay with EPHB2, 0%; in the assay with EPHB3, 0%. Further, the “%Inh” value stood at 8% in the assay on EPHB4; 0% with EPHB6; 2% in the assay with ERBB2; 0% in the assay on ERBB3; 0% with ERBB4; 0% in the assay on ERK1. In addition, the “%Inh” value in the assay with ERK2 stood at 0%; in the assay with ERK3, 6%.

Take `COc1ccc(NC(=O)Nc2ccc(C)c(-c3ccc(C(=O)Nc4ccncc4)cc3)c2)cc1` [GSK1398475]: the “%Inh” value in the assay on EIF2AK1 turned out to be 0%; with EPHA1 it was 6%; in the assay on EPHA2 it was 8%; in the assay on EPHA3, 13%; with EPHA4, 1%; in the assay on EPHA5, 0%. Further, the “%Inh” value is 11% in the assay on EPHA6; 4% in the assay with EPHA7; 14% with EPHA8; 13% in the assay on EPHB1; 12% in the assay on EPHB2; 13% in the assay with EPHB3. Also, the “%Inh” value in the assay with EPHB4 stood at 13%; in the assay with EPHB6 it was 20%; in the assay on ERBB2 it was 0%; in the assay on ERBB3 it was 0%; with ERBB4, 19%; in the assay on ERK1 it was 2%. In addition, the results for the “%Inh” value in the assay with ERK2 and with ERK3 were 0% and 9%, respectively.

Take `FC(F)(F)c1ccc(-c2cc(-c3c[nH]nc3-c3ccccn3)ccn2)cc1` [GW599550]: the “%Inh” value in the assay on EIF2AK1 turned out to be 100%; in the assay on EPHA1 it was 2%; in the assay with EPHA2, 0%; in the assay with EPHA3, 13%; with EPHA4, 0%; with EPHA5 it was 0%. In addition, the “%Inh” value in the assay with EPHA6 was found to be 0%; in the assay with EPHA7, 5%; in the assay with EPHA8, 9%; with EPHB1, 30%; with EPHB2 it was 0%; in the assay on EPHB3, 0%. Besides, the “%Inh” value with EPHB4 is 8%; with EPHB6 it was 37%; with ERBB2 it was 38%; in the assay on ERBB3, 16%; with ERBB4 it was 0%; in the assay with ERK1, 15%. Moreover, the “%Inh” value in the assay on ERK2 and in the assay on ERK3 was 0% throughout.

On to `Cc1cccc(-c2nc(Nc3ccc4[nH]nnc4c3)c3ccccc3n2)n1` [GW867587], for which the “%Inh” value in the assay with EIF2AK1, in the assay on EPHA1, in the assay on EPHA2, in the assay on EPHA3, in the assay on EPHA4 and with EPHA5 was 0% each time. Also, the “%Inh” value with EPHA6 was 0%; in the assay on EPHA7, 0%; with EPHA8, 0%; in the assay on EPHB1, 6%; in the assay on EPHB2 it was 0%; in the assay on EPHB3 it was 0%. The “%Inh” value is on record as 0% with EPHB4; 0% in the assay on EPHB6; 0% in the assay with ERBB2; 0% in the assay on ERBB3; 11% in the assay with ERBB4; 0% in the assay with ERK1. For the same compound, the “%Inh” value in the assay on ERK2 and with ERK3 was 0% in each case.

As to `CNc1nccc(-c2c(-c3ccc(F)cc3)ncn2C2CCN(C)CC2)n1` [SB-222903], the “%Inh” value with EIF2AK1 came out at 0%; in the assay with EPHA1 it was 0%; with EPHA2 it was 0%; in the assay on EPHA3 it was 2%; in the assay on EPHA4 it was 1%; in the assay with EPHA5 it was 0%. The “%Inh” value in the assay with EPHA6 amounted to 0%; in the assay on EPHA7 it was 0%; in the assay on EPHA8 it was 0%; in the assay on EPHB1 it was 9%; with EPHB2, 0%; in the assay on EPHB3, 2%. The “%Inh” value in the assay with EPHB4 is 0%; with EPHB6, 0%; in the assay with ERBB2 it was 0%; with ERBB3, 0%; with ERBB4, 2%; in the assay on ERK1, 1%. The “%Inh” value in the assay with ERK2 and with ERK3 was 0% in each case.

`Cc1ccc(C)c(NC(=O)NCCNc2ccnc(Nc3ccc(F)cc3)n2)c1` [GSK1379878]: the “%Inh” value with EIF2AK1 is listed as 0%; in the assay with EPHA1, 6%; in the assay on EPHA2, 11%; in the assay with EPHA3, 0%; in the assay with EPHA4 it was 0%; in the assay on EPHA5, 0%. Also, the “%Inh” value in the assay on EPHA6 is 0%; with EPHA7, 0%; in the assay with EPHA8, 3%; in the assay on EPHB1, 0%; with EPHB2, 0%; in the assay with EPHB3, 0%. Further, the “%Inh” value worked out at 0% with EPHB4; 11% in the assay on EPHB6; 0% in the assay with ERBB2; 3% with ERBB3; 38% in the assay on ERBB4; 0% in the assay on ERK1. Besides, the “%Inh” value with ERK2 and in the assay on ERK3 was 0% each time.

With `Nc1nc(-c2cccnc2)c(-c2ccnc3ccccc23)s1` [GW684083], the “%Inh” value in the assay on EIF2AK1 turned out to be 0%; in the assay on EPHA1, 0%; with EPHA2 it was 21%; with EPHA3, 12%; with EPHA4, 4%; with EPHA5 it was 0%. The “%Inh” value in the assay on EPHA6 was 8%; in the assay with EPHA7, 0%; in the assay with EPHA8 it was 9%; with EPHB1 it was 6%; in the assay on EPHB2 it was 0%; with EPHB3, 17%. The “%Inh” value in the assay on EPHB4 was determined as 11%; in the assay on EPHB6, 28%; in the assay with ERBB2, 51%; with ERBB3, 20%; in the assay on ERBB4, 8%; with ERK1, 11%. Further, the “%Inh” value was determined as 4% with ERK2 and 0% with ERK3.

For `CCc1nc(-c2cccc(C)c2)c(-c2ccnc(NC(=O)c3ccccc3)c2)s1`, the “%Inh” value stood at 15% in the assay on EIF2AK1; 0% with EPHA1; 0% with EPHA2; 4% in the assay with EPHA3; 32% in the assay with EPHA4; 28% in the assay with EPHA5. Further, the “%Inh” value with EPHA6 was 45%; in the assay with EPHA7, 12%; in the assay on EPHA8, 15%; in the assay with EPHB1, 14%; with EPHB2, 4%; with EPHB3 it was 36%. For the same compound, the “%Inh” value in the assay on EPHB4 was found to be 37%; in the assay on EPHB6, 100%; with ERBB2, 46%; with ERBB3, 2%; in the assay on ERBB4, 34%; with ERK1, 0%. For the same compound, the “%Inh” value in the assay with ERK2 turned out to be 40%; in the assay on ERK3 it was 4%.

In the case of `Fc1cccc(COc2ccc(Nc3ncnc4nn5ccccc5c34)cc2Cl)c1` [GW689066], the “%Inh” value in the assay on EIF2AK1 amounted to 0%; in the assay on EPHA1, 11%; in the assay with EPHA2 it was 12%; with EPHA3, 0%; with EPHA4, 0%; in the assay on EPHA5 it was 0%. For the same compound, the “%Inh” value in the assay on EPHA6 is 9%; with EPHA7, 0%; in the assay with EPHA8, 0%; in the assay on EPHB1, 4%; in the assay on EPHB2, 0%; with EPHB3 it was 16%. Further, the “%Inh” value is listed as 0% in the assay with EPHB4; 1% in the assay on EPHB6; 98.2% in the assay with ERBB2; 27% in the assay on ERBB3; 95.2% in the assay with ERBB4; 0% in the assay on ERK1. Also, the “%Inh” value in the assay with ERK2 and with ERK3 was 0% each time.

Consider `Cn1ccc2ncnc(Oc3ccc(NC(=O)Nc4cccnc4)c(Cl)c3)c21`, for which the “%Inh” value is 0% in the assay on EIF2AK1; 0% in the assay with EPHA1; 0% in the assay with EPHA2; 4% in the assay on EPHA3; 29% in the assay with EPHA4; 11% in the assay on EPHA5. For the same compound, the “%Inh” value turned out to be 32% in the assay with EPHA6; 7% in the assay with EPHA7; 10% in the assay on EPHA8; 9% with EPHB1; 2% with EPHB2; 12% in the assay on EPHB3. Besides, the “%Inh” value amounted to 10% in the assay with EPHB4; 5% in the assay on EPHB6; 18% with ERBB2; 2% with ERBB3; 0% in the assay on ERBB4; 0% in the assay on ERK1. The “%Inh” value in the assay on ERK2 came to 11%; in the assay on ERK3 it was 0%.

In the case of `CCC(CC)(CC)n1cnc2c(N)ncnc21` [SKF-97620], the “%Inh” value with EIF2AK1 is reported as 30%; in the assay with EPHA1, 0%; in the assay on EPHA2, 100%; with EPHA3 it was 11%; in the assay with EPHA4 it was 15%; in the assay with EPHA5, 0%. Further, the “%Inh” value was 16% with EPHA6; 22% in the assay with EPHA7; 23% in the assay on EPHA8; 9% with EPHB1; 0% in the assay with EPHB2; 18% in the assay on EPHB3. In addition, the “%Inh” value in the assay on EPHB4 was found to be 0%; in the assay with EPHB6 it was 9%; in the assay on ERBB2, 20%; with ERBB3, 46%; in the assay with ERBB4 it was 32%; with ERK1 it was 0%. Also, the “%Inh” value in the assay on ERK2 and in the assay with ERK3 was 0% each time.

With `Fc1cccc(COc2ccc(Nc3ncnc4cc[nH]c34)cc2Cl)c1`, the “%Inh” value came out at 23% in the assay with EIF2AK1; 2% in the assay on EPHA1; 15% with EPHA2; 0% with EPHA3; 18% with EPHA4; 20% with EPHA5. In addition, the “%Inh” value in the assay on EPHA6 was determined as 7%; with EPHA7, 4%; in the assay on EPHA8, 1%; in the assay with EPHB1 it was 9%; in the assay on EPHB2, 20%; with EPHB3, 0%. In addition, the “%Inh” value is recorded as 22% in the assay with EPHB4; 19% with EPHB6; 100% with ERBB2; 11% in the assay on ERBB3; 83% in the assay on ERBB4; 8% with ERK1. For the same compound, the “%Inh” value in the assay with ERK2 is listed as 24%; with ERK3, 22%.
